Records with an inconclusive call do not appear. A number with no mark means an inactive call. The source made the active and inactive calls. Calls follow the shape of the dose curve; as a rule, active = well fitted activation curve with a large enough effect; inconclusive = small, poorly fitted or top-dose-only effect; inactive = no such curve, though single readings can be large or run the other way.
Potency is read from the fitted curve at half-maximal effect.

Chain of Cellular tumor antigen p53 (Homo sapiens) (P04637 whole entry, looked up): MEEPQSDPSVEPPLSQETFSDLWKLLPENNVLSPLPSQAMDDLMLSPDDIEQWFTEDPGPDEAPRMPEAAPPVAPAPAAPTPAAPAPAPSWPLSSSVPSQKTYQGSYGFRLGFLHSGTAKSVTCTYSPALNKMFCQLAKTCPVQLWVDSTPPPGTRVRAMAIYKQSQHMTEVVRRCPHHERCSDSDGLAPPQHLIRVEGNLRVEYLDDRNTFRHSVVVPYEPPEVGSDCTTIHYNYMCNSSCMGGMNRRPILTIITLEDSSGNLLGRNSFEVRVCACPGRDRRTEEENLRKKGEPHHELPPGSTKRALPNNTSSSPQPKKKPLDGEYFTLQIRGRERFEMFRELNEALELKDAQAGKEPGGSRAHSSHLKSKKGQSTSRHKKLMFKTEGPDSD

For this assay, the target named is Cellular tumor antigen p53 (Homo sapiens) (UniProt P04637). The assay is described as follows: Primary qHTS for small molecule compounds that upregulate eGFP-tagged delta133p53alpha (in N-terminal) cells. (AID 2060322). Also: nearly all actives have a fitted effect of over 75% in size.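 As to activation: series mostly up to about 56 µM; 0% = DMSO vehicle and 100% = reference activator.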 Conditions: NCI-H358 eGFP-delta133p53alpha fluorescence, 24 h; activation: active compounds read high. The method, boiled down:
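NCI-H358 cells pre-induced 24 h with 10 ng/ml doxycycline to express N-terminal eGFP-delta133p53alpha, then dosed 24 h at 37C without doxycycline; fixed, Hoechst-stained, GFP intensity by laser scanning cytometry, normalized to DMSO (0%) and 57.5 uM 5-azacytidine (100%).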
A general note: qHTS replaces the single test concentration by a dilution series.
`CC1=C(C(=O)O)N2C(=O)[C@@H](NC(=O)[C@H](N)c3ccc(O)cc3)[C@H]2SC1`: the activation is 0%. Still for that read-out and setting: the value for `CCc1ccc(C=C2SC(=S)NC2=O)cc1` was 32.5%; that for `Cc1cccc(N(C)C(=S)Oc2ccc3c(c2)C2CCC3C2)c1` (centres undefined) was -15.1%; that for `Cc1ccc(C(C)C)c(O)c1` was -8.47%. `CCCCCCCCCCCCCCCC[N+](C)(C)CCN(Cc1ccc(OC)cc1)c1ncccn1`: the Potency is 34.7 µM (active). As to `CC(=O)Nc1ccc(S(=O)(=O)Nc2ccc([N+](=O)[O-])cc2)cc1`, the activation was -10.7%.

Regarding `CC1=C(CO)C(=O)O[C@@H]([C@@H](C)[C@H]2CC[C@H]3[C@@H]4C[C@H]5O[C@]56[C@@H](O)C=CC(=O)[C@]6(C)[C@@H]4CC[C@]23C)C1`, the Potency was 3.85 µM (active). Turning to `Nc1ccncc1N`, the activation is 21.8%. Same read-out and setting: the value for `CCC(Cc1c(I)cc(I)c(N)c1I)C(=O)O` (centres undefined) was 29.9%; that for `Cc1ccc([C@@H]2O[C@H](CO)[C@@H](O)[C@H](O)[C@@H]2O)cc1Cc1ccc(-c2ccc(F)cc2)s1` was -12.3%. On to `CCN(CC)CCNC(=O)c1c(C)[nH]c(C=C2C(=O)Nc3ccc(F)cc32)c1C`, for which the Potency was 12.5 µM (active). On to `COc1ccc(C(=O)N2CCN(CC(=O)N3CCOCC3)CC2)cc1`, for which the activation was 3.95%. The same measure, in the same setting: with `CC(=O)O[C@]1(C(C)=O)CC[C@@H]2[C@@H]3C[C@H](C)C4=CC(=O)CC[C@]4(C)[C@H]3CC[C@@]21C` the figure was 17.1%; with `CC[N+](CC)(CC(=O)Nc1c(C)cccc1C)Cc1ccccc1`, -10.9%. As for `COc1cc(OC)cc(-c2ccc3ncc4ccc(=O)n(-c5ccc(N6CCNCC6)c(C(F)(F)F)c5)c4c3c2)c1`, the activation is -7.04%. As to `C[C@]12CCC(=O)C=C1C=C[C@@H]1[C@@H]2CC[C@@]2(C)[C@H]1CC[C@@]21CCC(=O)O1`, the activation was -33.3%.

With `O=C(O)CCCC[P+](c1ccccc1)(c1ccccc1)c1ccccc1`, the activation is 20.9%. Same read-out and setting: with `OC[C@H]1O[C@@H](Oc2ccc(O)cc2)[C@H](O)[C@@H](O)[C@H]1O` the figure was -6.58%; with `O=C1C(c2[nH]c3ccccc3c2O)=Nc2ccccc21`, -0.565%; with `Oc1cn2c(n1)Nc1ccc(Cl)c(Cl)c1C2`, -8.37%. Consider `COc1ccc(-c2cc(=O)c3c(O)cc(O[C@@H]4O[C@H](CO[C@@H]5O[C@@H](C)[C@H](O)[C@@H](O)[C@@H]5O)[C@@H](O)[C@H](O)[C@@H]4O)cc3o2)cc1O`, for which the activation is -19%.

Regarding `Nc1ccc(S(=O)(=O)NCc2ccccc2)cc1`, the activation is -10%. Same read-out and setting: the value for `CCN(CCCCOC(=O)c1ccc(OC)c(OC)c1)C(C)Cc1ccc(OC)cc1` (centres undefined) was -6.69%; that for `O=C(O)c1ccccn1` was 17.6%.

`CC(=O)c1ccc2c(c1)N(CCCN1CCC(CCO)CC1)c1ccccc1S2`: the activation is 0%. Same read-out and setting: with `COc1ccc(S(=O)(=O)N2c3ccc(Cl)cc3[C@@](O)(c3ccccc3Cl)[C@H]2C(=O)N2CCC[C@@H]2C(N)=O)cc1OC` the figure was -10.9%; with `CC[C@]1(O)C[C@H]2CN(CCC3=c4ccccc4=N[C]3[C@@](C(=O)OC)(c3cc4c(cc3OC)N(C)[C@H]3[C@@](O)(C(N)=O)[C@H](O)[C@]5(CC)C=CCN6CC[C@]43[C@@H]65)C2)C1`, 31.2%.

In the case of `N=C(N)N`, the activation was 7.34%. Same read-out and setting: the value for `CC(=O)OCC(=O)[C@@]1(O)CC[C@H]2[C@@H]3CCC4=CC(=O)C=C[C@]4(C)[C@@]3(F)[C@@H](O)C[C@@]21C` was -10.7%. Turning to `O=C1NC(c2ccccc2)(c2ccccc2)C(=O)N1COP(=O)(O)O`, the activation was -11.9%.

On to `CC(=O)ON=C1C(c2c(O)[nH]c3cc(Br)ccc23)=Nc2ccccc21`, for which the activation was 53.3%. Same read-out and setting: the value for `CN[C@@H]1[C@H](O)[C@H](NC)[C@H]2O[C@@]3(O)C(=O)C[C@@H](C)O[C@H]3O[C@@H]2[C@H]1O` was 27.7%; that for `CCCc1ncc(C(=O)O)s1` was -8.37%.

As to `CCN(CC)CC(=O)Nc1c(C)cccc1C(=O)OC`, the activation was -9.21%. On to `NS(=O)(=O)c1cc2c(cc1Cl)NC(CSCc1ccccc1)=NS2(=O)=O`, for which the activation was -16.7%. On to `OCCOCCN1CCN(C2=Nc3ccccc3Sc3ccccc32)CC1`, for which the activation is 7.53%. In the case of `COc1ccc(-c2oc3c(CC=C(C)C)c(OC4O[C@H](CO)[C@@H](O)[C@H](O)[C@@H]4O)cc(O)c3c(=O)c2OC2O[C@@H](C)[C@H](O)[C@@H](O)[C@@H]2O)cc1` (some centres undefined), the activation is -27.6%. As to `CCCCN(CCCC)CC(O)c1cc(Cl)cc2c1-c1ccc(Cl)cc1C2=Cc1ccc(Cl)cc1` (centres undefined), the activation is 12%. With `COc1ccc(-c2ccc(-c3cn(C(=O)N4CCCCC4c4ccccc4)nn3)cc2)cc1` (centres undefined), the activation was -8.11%.

Source of the values: PubChem BioAssay (NCATS).
